Source: PubChem BioAssay AID1159580 (chemical genetic matrix, 2015)
In all, about 5,500 compounds went through this assay and about 2,000 (36%) were called active. About 18% were inconclusive and are not listed. No stated cut-off is given here; in the data, active means normalized growth mostly below about 0.91 (no sharp cut-off); inconclusive means no clear call, values can overlap the other calls; inactive means mostly above about 0.92. This is one part of the list.

Test: chemical genetic growth profiling, strain panel (AID 1159580);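 further: tested at 20 µM; growth read once vehicle control cultures reached saturation at 30 °C; 1 = growth at the plate median or of vehicle wells; lower values mean less growth of the strain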
Conditions: S. cerevisiae deletion strains, growth OD

Measured: normalized growth

Cc1ccc(N=CN(C)C=Nc2ccc(C)cc2C)c(C)c1
inactive: locus YAL021C, strain ccr4, active compounds read low 0.944 | locus YAL026C, strain drs2, active compounds read low 0.962 | locus YAL030W, strain snc1, active compounds read low 0.984 | locus YBL061C, strain skt5, active compounds read low 0.986 | locus YBR009C, strain hhf1, active compounds read low 0.926 | locus YBR023C, strain chs3, active compounds read low 1 | locus YBR171W, strain sec66, active compounds read low 0.971 | locus YBR231C, strain swc5, active compounds read low 1 | locus YBR279W, strain paf1, active compounds read low 0.983 | locus YCL011C, strain gbp2, active compounds read low 0.965 | locus YCL016C, strain dcc1, active compounds read low 0.971 | locus YCL061C, strain MRC1, active compounds read low 0.952 | locus YCL069W, strain vba3, active compounds read low 0.979 | locus YCR088W, strain abp1, active compounds read low 0.99 | locus YDL005C, strain med2, active compounds read low 0.987 | locus YDL040C, strain nat1, active compounds read low 0.987 | locus YDR001C, strain nth1, active compounds read low 0.979 | locus YDR069C, strain doa4, active compounds read low 0.969 | locus YDR137W, strain rgp1, active compounds read low 0.981 | locus YDR159W, strain sac3, active compounds read low 0.974 | locus YDR195W, strain ref2 1.03 | locus YDR297W, strain sur2, active compounds read low 0.977 | locus YDR334W, strain swr1, active compounds read low 0.987 | locus YDR335W, strain msn5, active compounds read low 0.966 | locus YDR392W, strain spt3, active compounds read low 0.925 | locus YEL003W, strain gim4, active compounds read low 0.957 | locus YEL037C, strain rad23, active compounds read low 0.98 | locus YEL061C, strain CIN8 (second series), active compounds read low 0.986 | locus YER015W, strain faa2, active compounds read low 0.972 | locus YER016W, strain bim1, active compounds read low 0.975 | locus YER111C, strain swi4, active compounds read low 0.955 | locus YER155C, strain BEM2 (second series), active compounds read low 1.01 | locus YFR010W, strain ubp6, active compounds read low 0.987 | locus YGL167C, strain pmr1, active compounds read low 0.98 | locus YGL173C, strain kem1, active compounds read low 0.962 | locus YGL227W, strain vid30, active compounds read low 0.988 | locus YGL240W, strain doc1, active compounds read low 0.969 | locus YGL253W, strain hxk2, active compounds read low 0.979 | locus YHR013C, strain ard1, active compounds read low 0.943 | locus YHR027C, strain rpn1, active compounds read low 0.975 | locus YHR030C, strain SLT2, active compounds read low 0.999 | locus YHR079C, strain IRE1, active compounds read low 1.01 | locus YHR142W, strain chs7, active compounds read low 0.957 | locus YJL092W, strain hpr5, active compounds read low 0.978 | locus YJL095W, strain BCK1 (second series), active compounds read low 0.978 | locus YJL095W, strain BCK1, active compounds read low 0.962 | locus YJL115W, strain asf1, active compounds read low 0.966 | locus YJL129C, strain trk1, active compounds read low 0.976 | locus YJL154C, strain vps35, active compounds read low 0.987 | locus YJL164C, strain tpk1, active compounds read low 0.97 | locus YJL166W, strain qcr8, active compounds read low 0.974 | locus YJR066W, strain TOR1, active compounds read low 0.962 | locus YKL160W, strain elf1, active compounds read low 0.989 | locus YKR026C, strain gcn3, active compounds read low 0.989 | locus YKR091W, strain srl3, active compounds read low 0.983 | locus YLL001W, strain dnm1, active compounds read low 0.998 | locus YLL026W, active compounds read low 0.996 | locus YLL041C, strain sdh2, active compounds read low 0.98 | locus YLR027C, strain aat2, active compounds read low 0.98 | locus YLR113W, strain HOG1, active compounds read low 0.988 | locus YLR221C, strain rsa3, active compounds read low 0.941 | locus YLR258W, strain gsy2, active compounds read low 0.98 | locus YLR262C, strain YPT6 (second series), active compounds read low 0.962 | locus YLR320W, strain mms22, active compounds read low 0.969 | locus YLR342W, strain FKS1, active compounds read low 0.985 | locus YLR357W, strain rsc2, active compounds read low 0.898 | locus YLR370C, strain arc18, active compounds read low 0.985 | locus YLR384C, strain iki3, active compounds read low 0.993 | locus YML120C, strain ndi1, active compounds read low 0.975 | locus YMR058W, strain fet3, active compounds read low 0.972 | locus YMR125W, strain sto1, active compounds read low 1 | locus YMR129W, active compounds read low 0.97 | locus YMR205C, strain PFK2, active compounds read low 0.998 | locus YMR231W, strain pep5, active compounds read low 0.995 | locus YNL071W, strain lat1, active compounds read low 0.978 | locus YNL183C, strain NPR1, active compounds read low 0.976 | locus YNL209W, strain ssb2, active compounds read low 0.978 | locus YNL248C, strain rpa49, active compounds read low 0.905 | locus YNL322C, strain KRE1 (second series), active compounds read low 0.967 | locus YNR049C, strain mso1, active compounds read low 0.948 | locus YOR001W, strain rrp6, active compounds read low 0.984 | locus YOR070C, strain gyp1, active compounds read low 0.975 | locus YOR080W, strain dia2, active compounds read low 0.973 | locus YOR083W, strain WHI5, active compounds read low 0.983 | locus YOR106W, strain vam3, active compounds read low 0.95 | locus YOR231W, strain MKK1, active compounds read low 0.994 | locus YOR265W, strain rbl2, active compounds read low 0.991 | locus YOR270C, strain vph1, active compounds read low 0.837 | locus YOR290C, strain snf2, active compounds read low 0.949 | locus YPL051W, strain arl3, active compounds read low 0.965 | locus YPL078C, strain atp4, active compounds read low 0.97 | locus YPL106C, strain sse1, active compounds read low 0.948 | locus YPL240C, strain hsp82, active compounds read low 0.994 | locus YPL256C, strain CLN2, active compounds read low 1.01
